Assay [1] has as its target Nuclear receptor subfamily 1 group I member 3 (Homo sapiens) (UniProt Q14994). The experiment in a line: ATG_CAR_TRANS: Attagene TRANS-FACTORIAL HepG2 Assay for human Constitutive Androstane Receptor (CAR) (AID 2282969).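 Further: activators raise reporter mRNA above DMSO so AC50 marks induction.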 Particulars: HepG2 Attagene TRANS-FACTORIAL CAR reporter. In a few lines: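 Steps: transient transfection of HepG2 with multiple GAL4-UAS reporter units; 24 h compound incubation; RNA isolation, RT-PCR, 6-FAM primer extension, HpaI digest; capillary electrophoresis. Gain-of-signal relative to DMSO negative control.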

Assay [2] is described as follows: ATG_M_19_TRANS: Attagene TRANS-FACTORIAL HepG2 Assay for M19 Transcription Factor (Internal Marker) (AID 2282974). Particulars: HepG2 Attagene TRANS-FACTORIAL M19 internal marker reporter. In a few lines: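 Background-control readout: after 24 h chemical exposure of transfected HepG2 carrying GAL4-driven reporter units, RNA was reverse-transcribed, amplified, fluorescently labeled and sized by capillary electrophoresis; gain-of-signal fit against DMSO.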

Assay [3] in a line: ATG_GAL4_TRANS: Attagene TRANS-FACTORIAL HepG2 Assay for GAL4 (Internal Marker) (AID 2282976). The note with it: HepG2 Attagene TRANS GAL4 internal marker reporter. In a few lines: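 First, HepG2 cells were transfected with reporter units under GAL4-UAS control. Next, they were treated with chemical for 24 h. Finally, RNA was reverse-transcribed, PCR-amplified, FAM-labelled and resolved by capillary electrophoresis, with induction scored against DMSO.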

The target in assay [4] is Glucocorticoid receptor (Homo sapiens) (UniProt P04150). The experiment in a line: ATG_GR_TRANS: Attagene TRANS-FACTORIAL HepG2 Assay for human Glucocorticoid Receptor (GR) (AID 2282978).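 Further: activators score as hits since higher reporter transcript over DMSO is fitted.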 Particulars: HepG2 Attagene TRANS GR reporter, mRNA transcription. In a few lines: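 Readout is reporter transcript from a chimeric GR-Gal4 acting on GAL4-UAS in transfected human HepG2 liver cells after 24 h exposure, quantified by RT-PCR and capillary electrophoresis. Activation fitted upward against DMSO.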

Assay [5] deals with Bile acid receptor (Homo sapiens) (UniProt Q96RI1). The experiment in a line: ATG_FXR_TRANS: Attagene TRANS-FACTORIAL HepG2 Assay for Farnesoid X Receptor (FXR) (AID 2282979).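 Further: hits raise reporter mRNA above DMSO so AC50 marks FXR activation.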 The note with it: HepG2 Attagene TRANS FXR-GAL4 reporter transcription. In a few lines: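 Transient transfection of HepG2 with multiplexed GAL4-UAS reporter units; exogenous FXR-GAL4 chimera. Dose 24 h → TriZol RNA → oligo(dT) RT → PCR, 6-FAM primer extension, HpaI cut → CE. Gain vs DMSO.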

Assay [6] addresses Oxysterols receptor LXR-alpha (Homo sapiens) (UniProt Q13133). The experiment in a line: ATG_LXRa_TRANS: Attagene TRANS-FACTORIAL HepG2 Assay for human Liver X Receptor alpha (LXRa) (AID 2282980). The note with it: HepG2 Attagene TRANS reporter, LXRa transactivation. An outline of the steps: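 Transfect HepG2 with GAL4-UAS multiplex reporter constructs (TRANS format, chimeric receptor-GAL4); treat 24 h; extract RNA, reverse-transcribe, PCR-amplify, FAM-label, HpaI-digest; resolve fragments by capillary electrophoresis. Upward response vs DMSO.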

The target of assay [7] is Oxysterols receptor LXR-beta (Homo sapiens) (UniProt P55055). Put plainly: ATG_LXRb_TRANS: Attagene TRANS-FACTORIAL HepG2 Assay for human Liver X Receptor beta (LXRb) (AID 2282981). Particulars: HepG2 Attagene TRANS GAL4-LXRb reporter, mRNA. An outline of the steps:
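Measures induction of a Gal4-driven reporter transcript in HepG2 cells expressing an exogenous LXRb-Gal4 fusion. Cells are exposed to compound for 24 h before RNA isolation and RT-PCR with capillary electrophoresis detection.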

Assay [8] addresses human Peroxisome Proliferator-activated Receptor delta (PPARd), PPARD (gene 5467) (UniProt Q03181). The experiment in a line: ATG_PPARd_TRANS: Attagene TRANS-FACTORIAL HepG2 Assay for human Peroxisome Proliferator-activated Receptor delta (PPARd) (AID 2283002). An outline of the steps:
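HepG2 cells transiently transfected with multiplexed GAL4-UAS reporter units and exogenous chimeric NR-Gal4 proteins; 24 h compound exposure. Reporter mRNA measured by RT-PCR, 6-FAM labelling, HpaI digestion and capillary electrophoresis; gain of signal versus DMSO.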

Assay [9] can be described thus: TOX21_p53_BLA_p4_viability: Viability Assessment in the Tox21 HCT-116 p53 Agonism Beta-lactamase Assay, Phase 4 (AID 2283597).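 Further: hits lower the luminescence signal meaning cytotoxicity.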 In a few lines:
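Readout: ATP luminescence (CellTiter-Glo), measured 30 min after reagent addition at RT. The reagent followed a 2 h CCF4-AM incubation, and the cells had been exposed to compound for 16 h at 37C.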

Assay [10] is described as follows: ACEA_ER_AUC_viability: ACEA Biosciences xCELLigence Real-Time Cell Analysis on Estrogen Receptor Agonism for Viability (AID 2283782).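 Further: hit means loss of impedance signal meaning reduced cell growth or viability.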 In a few lines: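 Continuous-exposure impedance cell analysis uses T-47D cells in charcoal-stripped serum, eight 1:4 dilutions topping at 100 uM final, biological duplicate. Area under the growth curve at 80 h is fitted against DMSO baseline.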

Assay [11] in a line: ATG_PPRE_CIS: Attagene CIS-FACTORIAL HepG2 Assay for human Peroxisome Proliferator-activated Response Element (PPRE) (AID 2282958; active means hit-call score of the fitted dose curve at least 0.9, where 1 is the maximum; inactive means score below 0.9). The note with it: HepG2 PPRE cis-element reporter, Attagene transcription factor profiling; actives raise or lower the signal. In a few lines:
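Endogenous PPRE-driven transcription is measured in HepG2 cells carrying transfected multi-reporter constructs. Reporter transcripts are quantified by RT-PCR, HpaI digestion and capillary electrophoresis 24 h after dosing. DMSO baseline, bidirectional fit.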

Assay [12] can be described thus: ATG_M_06_TRANS: Attagene TRANS-FACTORIAL HepG2 Assay for M06 Transcription Factor (Internal Marker) (AID 2282983).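 Further: reporter transcript level by RT-PCR then capillary electrophoresis fluorescence.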 The note with it: HepG2 Attagene TRANS M06 internal marker reporter. An outline of the steps: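 Background control endpoint: reporter mRNA from transiently transfected HepG2 after 24 h dosing, detected by RT-PCR with capillary electrophoresis fluorescence. Analysed for gain versus DMSO.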

For assay [13], the target named is Peroxisome proliferator-activated receptor gamma (Homo sapiens) (UniProt P37231). Put plainly: ATG_PPARg_TRANS: Attagene TRANS-FACTORIAL HepG2 Assay for human Peroxisome Proliferator-activated Receptor-gamma (PPARg) (AID 2283007). In a few lines:
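After 24 h of chemical exposure, transfected HepG2 cells carrying PPARγ-Gal4 chimera reporter constructs are lysed for RNA. Reporter transcripts are measured by RT-PCR and capillary electrophoresis with fluorescent labelling, and gain of signal is fitted versus DMSO.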

Assay [14] concerns the target human RAR-related Orphan Receptor beta (RORb), RORB (gene 6096) (UniProt Q92753). The experiment in a line: ATG_RORb_TRANS: Attagene TRANS-FACTORIAL HepG2 Assay for human RAR-related Orphan Receptor beta (RORb) (AID 2283010). In a few lines:
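Transfect HepG2 with multiple GAL4-UAS reporter transcription units; dose chemicals for 24 h; isolate RNA, reverse-transcribe and PCR-amplify reporter sequences; label, digest and resolve fragments by capillary electrophoresis; fit increases relative to DMSO.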

Assay [15] concerns the target Retinoic acid receptor RXR-alpha (Homo sapiens) (UniProt P19793). Put plainly: ATG_RXRa_TRANS: Attagene TRANS-FACTORIAL HepG2 Assay for human Retinoid X Receptor alpha (RXRa) (AID 2283012). In a few lines:
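Measures exogenous chimeric NR-GAL4 activity in transfected HepG2 liver cells after 24 h of dosing. Induced reporter mRNA was detected by RT-PCR with capillary electrophoresis, and gain of signal was analysed against DMSO.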

The target in assay [16] is human Thyroid Receptor alpha (THRa1), THRA (gene 7067) (UniProt P10827). Put plainly: ATG_THRa1_TRANS: Attagene TRANS-FACTORIAL HepG2 Assay for human Thyroid Receptor alpha (THRa1) (AID 2283014). In a few lines:
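Reporter transcript induction, read by capillary electrophoresis of 6-FAM-labelled RT-PCR products, reflects activity of a transfected THRa1-Gal4 fusion in HepG2 liver cells. Cells were dosed for 24 h; activity was fitted in the positive direction against DMSO.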

Assay [17] deals with human Vitamin D Receptor (VDR), VDR (gene 7421) (UniProt P11473). The experiment in a line: ATG_VDR_TRANS: Attagene TRANS-FACTORIAL HepG2 Assay for human Vitamin D Receptor (VDR) (AID 2283022). In a few lines:
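Steps: transfect HepG2 with GAL4-UAS-driven reporter constructs; dose compounds 24 h; isolate RNA, reverse-transcribe, PCR-amplify with 6-FAM-labelled primer extension and HpaI digestion; quantify fragments by capillary electrophoresis relative to DMSO.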

Assay [18] in a line: ATG_VDRE_CIS: Attagene CIS-FACTORIAL HepG2 Assay for human Vitamin D Receptor Element (VDRE) (AID 2282968; active means hit-call score of the fitted dose curve at least 0.9, where 1 is the maximum; inactive means score below 0.9). Particulars: HepG2 VDRE cis-reporter transcription, actives raise or lower the signal. In a few lines:
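Steps: transfect HepG2 with multiple reporter transcription units; dose chemicals 24 h; isolate RNA; RT-PCR; label with 6-FAM primer extension; HpaI digest; capillary electrophoresis. Curves fitted both directions against DMSO.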

Assay [19] can be described thus: CCTE_Harrill_HTTr_Viability_MCF7: CCTE's 6-hour Cell Viability Assessment for the High-Throughput Transcriptomics (HTTr) Platform, in MCF-7 cells cultured in DMEM + 10% fetal bovine serum, Harrill Lab (AID 2284010; active means hit-call score of the fitted dose curve at least 0.9, where 1 is the maximum; inactive means score below 0.9). An outline of the steps:
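Read-out is propidium iodide gain of signal by high-content imaging, reflecting membrane integrity loss. Measurements are taken 6 h after dosing, eight concentrations per chemical, with DMSO serving as baseline for bidirectional curve fitting.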

Assay [20] is described as follows: CCTE_Harrill_HTTr_Apoptosis_MCF7: CCTE's 6-hour Apoptosis Assessment for the High-Throughput Transcriptomics (HTTr) Platform, in MCF-7 cells cultured in DMEM + 10% fetal bovine serum, Harrill Lab (AID 2284011; active means hit-call score of the fitted dose curve at least 0.9, where 1 is the maximum; inactive means score below 0.9). In a few lines: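 MCF-7 (DMEM + 10% FBS), 384-well; 8-pt dilution series, 6 h chemical exposure; caspase-3/7 activation via CellEvent Caspase 3/7 Green, HCI; bidirectional fit vs DMSO.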

Results filed as inconclusive are left out. The source holds several records for some structures; these can differ, active in one and inactive in another. Calls of active or inactive are those of the source. How the source made its calls, unless noted: active means hit-call score of the fitted dose curve at least 0.9, where 1 is the maximum; inconclusive means response in the unintended direction; inactive means score below 0.9.

The term AC50 denotes the concentration at which the activity in the assay is half-maximal.

Sequence of Oxysterols receptor LXR-beta (Homo sapiens) (P55055 whole entry, looked up, the tested form may be a part): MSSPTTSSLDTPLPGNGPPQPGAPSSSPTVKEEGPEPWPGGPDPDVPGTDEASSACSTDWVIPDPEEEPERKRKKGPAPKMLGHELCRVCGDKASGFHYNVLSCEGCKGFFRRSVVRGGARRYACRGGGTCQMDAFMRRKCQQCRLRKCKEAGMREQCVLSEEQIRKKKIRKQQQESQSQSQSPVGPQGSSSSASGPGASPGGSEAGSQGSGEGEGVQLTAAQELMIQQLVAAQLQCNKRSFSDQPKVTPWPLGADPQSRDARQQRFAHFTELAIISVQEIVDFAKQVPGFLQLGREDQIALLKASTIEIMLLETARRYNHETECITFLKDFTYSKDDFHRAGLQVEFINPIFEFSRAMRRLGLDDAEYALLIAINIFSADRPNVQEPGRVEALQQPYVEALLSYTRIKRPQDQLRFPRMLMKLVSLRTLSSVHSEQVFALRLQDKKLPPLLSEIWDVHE
Sequence of Glucocorticoid receptor (Homo sapiens) (P04150 whole entry, looked up, the tested form may be a part): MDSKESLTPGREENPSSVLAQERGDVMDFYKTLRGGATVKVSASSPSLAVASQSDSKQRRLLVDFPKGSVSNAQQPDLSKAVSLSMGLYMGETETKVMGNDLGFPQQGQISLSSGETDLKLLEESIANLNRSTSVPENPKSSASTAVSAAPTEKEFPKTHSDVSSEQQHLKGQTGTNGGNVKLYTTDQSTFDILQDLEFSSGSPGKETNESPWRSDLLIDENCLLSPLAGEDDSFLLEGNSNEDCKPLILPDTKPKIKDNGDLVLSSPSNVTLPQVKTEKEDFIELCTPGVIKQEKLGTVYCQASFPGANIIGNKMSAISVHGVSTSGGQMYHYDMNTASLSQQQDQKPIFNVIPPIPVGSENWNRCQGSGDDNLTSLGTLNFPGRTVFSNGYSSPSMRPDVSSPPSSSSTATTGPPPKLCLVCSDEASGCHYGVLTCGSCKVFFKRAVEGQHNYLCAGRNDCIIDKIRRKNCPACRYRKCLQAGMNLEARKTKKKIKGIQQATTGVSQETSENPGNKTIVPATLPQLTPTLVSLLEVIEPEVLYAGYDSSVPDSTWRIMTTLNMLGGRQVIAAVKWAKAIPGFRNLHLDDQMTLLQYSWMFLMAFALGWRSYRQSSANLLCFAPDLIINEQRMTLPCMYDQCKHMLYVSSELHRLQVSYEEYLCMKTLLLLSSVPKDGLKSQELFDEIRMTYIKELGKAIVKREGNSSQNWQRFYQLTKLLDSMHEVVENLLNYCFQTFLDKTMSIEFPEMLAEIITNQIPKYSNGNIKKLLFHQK
Sequence of Nuclear receptor subfamily 1 group I member 3 (Homo sapiens) (Q14994 whole entry, looked up, the tested form may be a part): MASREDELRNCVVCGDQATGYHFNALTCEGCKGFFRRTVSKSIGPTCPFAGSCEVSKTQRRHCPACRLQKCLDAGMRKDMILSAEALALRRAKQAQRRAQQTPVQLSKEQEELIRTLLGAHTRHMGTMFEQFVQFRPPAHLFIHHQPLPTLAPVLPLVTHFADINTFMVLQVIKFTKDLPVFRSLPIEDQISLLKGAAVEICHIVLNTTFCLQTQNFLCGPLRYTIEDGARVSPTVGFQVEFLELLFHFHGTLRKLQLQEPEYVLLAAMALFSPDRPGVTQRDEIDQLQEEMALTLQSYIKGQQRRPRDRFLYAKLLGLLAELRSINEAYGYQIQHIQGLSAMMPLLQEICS
Sequence of human Vitamin D Receptor (VDR), VDR (gene 7421) (P11473 whole entry, looked up, the tested form may be a part): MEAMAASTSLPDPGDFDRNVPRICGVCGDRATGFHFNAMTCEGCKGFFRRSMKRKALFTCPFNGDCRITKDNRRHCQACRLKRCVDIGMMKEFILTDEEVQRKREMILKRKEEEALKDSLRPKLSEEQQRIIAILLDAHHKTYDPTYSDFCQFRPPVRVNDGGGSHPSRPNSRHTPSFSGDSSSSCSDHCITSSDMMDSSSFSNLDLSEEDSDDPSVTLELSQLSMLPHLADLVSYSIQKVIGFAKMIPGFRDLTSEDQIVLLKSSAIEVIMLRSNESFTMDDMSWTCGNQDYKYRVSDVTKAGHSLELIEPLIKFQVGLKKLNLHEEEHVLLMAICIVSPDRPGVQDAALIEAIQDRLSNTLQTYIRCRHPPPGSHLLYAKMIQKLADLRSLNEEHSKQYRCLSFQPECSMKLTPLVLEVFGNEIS
Sequence of Retinoic acid receptor RXR-alpha (Homo sapiens) (P19793 whole entry, looked up, the tested form may be a part): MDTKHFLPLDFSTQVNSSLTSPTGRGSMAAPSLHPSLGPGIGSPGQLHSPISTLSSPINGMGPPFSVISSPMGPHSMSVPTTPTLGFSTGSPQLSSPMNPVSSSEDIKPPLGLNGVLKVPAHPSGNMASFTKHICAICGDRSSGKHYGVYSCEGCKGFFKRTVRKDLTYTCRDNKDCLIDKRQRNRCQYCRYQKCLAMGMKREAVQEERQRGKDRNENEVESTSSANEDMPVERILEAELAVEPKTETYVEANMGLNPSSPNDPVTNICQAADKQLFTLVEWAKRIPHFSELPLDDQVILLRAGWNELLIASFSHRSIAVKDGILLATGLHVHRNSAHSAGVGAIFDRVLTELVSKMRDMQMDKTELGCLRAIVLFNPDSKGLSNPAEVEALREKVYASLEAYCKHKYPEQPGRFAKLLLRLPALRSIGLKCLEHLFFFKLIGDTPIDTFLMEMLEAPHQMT
Sequence of human Peroxisome Proliferator-activated Receptor delta (PPARd), PPARD (gene 5467) (Q03181 whole entry, looked up, the tested form may be a part): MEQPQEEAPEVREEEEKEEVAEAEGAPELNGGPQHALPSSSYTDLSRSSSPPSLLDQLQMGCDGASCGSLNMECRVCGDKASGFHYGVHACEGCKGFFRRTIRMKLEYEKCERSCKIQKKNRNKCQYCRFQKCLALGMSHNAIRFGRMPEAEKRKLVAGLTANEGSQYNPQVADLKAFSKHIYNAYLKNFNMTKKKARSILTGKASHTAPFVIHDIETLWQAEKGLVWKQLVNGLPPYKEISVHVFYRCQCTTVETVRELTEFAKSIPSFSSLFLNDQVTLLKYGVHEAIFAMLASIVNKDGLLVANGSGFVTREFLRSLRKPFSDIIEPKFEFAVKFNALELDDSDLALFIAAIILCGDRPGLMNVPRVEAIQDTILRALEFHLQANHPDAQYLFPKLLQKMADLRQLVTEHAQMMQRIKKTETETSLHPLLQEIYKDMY
Sequence of human Thyroid Receptor alpha (THRa1), THRA (gene 7067) (P10827 whole entry, looked up, the tested form may be a part): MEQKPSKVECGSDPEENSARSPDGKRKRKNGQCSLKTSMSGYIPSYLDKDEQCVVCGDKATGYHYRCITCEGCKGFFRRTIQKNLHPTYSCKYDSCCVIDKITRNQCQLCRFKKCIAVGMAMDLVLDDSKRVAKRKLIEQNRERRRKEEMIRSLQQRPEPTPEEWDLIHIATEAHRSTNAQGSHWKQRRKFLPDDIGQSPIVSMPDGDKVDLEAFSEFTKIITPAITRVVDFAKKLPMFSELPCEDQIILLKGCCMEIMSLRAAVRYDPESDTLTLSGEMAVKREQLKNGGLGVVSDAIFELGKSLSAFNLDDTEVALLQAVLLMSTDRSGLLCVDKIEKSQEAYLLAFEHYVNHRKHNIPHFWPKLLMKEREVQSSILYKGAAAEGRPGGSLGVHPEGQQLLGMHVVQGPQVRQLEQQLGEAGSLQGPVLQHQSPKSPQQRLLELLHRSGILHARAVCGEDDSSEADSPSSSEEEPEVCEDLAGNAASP
Sequence of human RAR-related Orphan Receptor beta (RORb), RORB (gene 6096) (Q92753 whole entry, looked up, the tested form may be a part): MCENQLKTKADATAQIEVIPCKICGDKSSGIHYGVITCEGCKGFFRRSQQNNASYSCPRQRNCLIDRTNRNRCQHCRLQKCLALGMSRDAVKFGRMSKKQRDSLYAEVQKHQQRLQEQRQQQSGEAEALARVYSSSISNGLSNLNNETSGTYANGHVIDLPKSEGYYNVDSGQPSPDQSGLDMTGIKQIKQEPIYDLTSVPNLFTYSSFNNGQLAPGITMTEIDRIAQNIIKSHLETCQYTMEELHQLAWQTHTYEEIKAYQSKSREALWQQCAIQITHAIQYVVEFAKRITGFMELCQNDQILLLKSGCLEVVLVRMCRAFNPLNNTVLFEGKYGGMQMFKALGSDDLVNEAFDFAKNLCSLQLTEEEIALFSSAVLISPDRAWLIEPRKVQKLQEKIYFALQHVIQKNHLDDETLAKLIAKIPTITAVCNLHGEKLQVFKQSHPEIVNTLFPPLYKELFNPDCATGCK
Sequence of Oxysterols receptor LXR-alpha (Homo sapiens) (Q13133 whole entry, looked up, the tested form may be a part): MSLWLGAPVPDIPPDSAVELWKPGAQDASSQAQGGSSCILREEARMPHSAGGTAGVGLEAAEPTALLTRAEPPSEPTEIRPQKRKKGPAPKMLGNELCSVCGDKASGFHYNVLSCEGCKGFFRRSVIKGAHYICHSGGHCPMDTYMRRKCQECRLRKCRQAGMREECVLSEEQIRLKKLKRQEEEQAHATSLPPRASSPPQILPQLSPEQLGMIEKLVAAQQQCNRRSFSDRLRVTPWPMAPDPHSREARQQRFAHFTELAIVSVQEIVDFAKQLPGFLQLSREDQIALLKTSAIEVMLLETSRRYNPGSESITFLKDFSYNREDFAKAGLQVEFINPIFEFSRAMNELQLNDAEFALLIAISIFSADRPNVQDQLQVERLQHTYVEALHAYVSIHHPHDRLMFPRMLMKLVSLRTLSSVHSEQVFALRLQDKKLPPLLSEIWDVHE
Sequence of Bile acid receptor (Homo sapiens) (Q96RI1 whole entry, looked up, the tested form may be a part): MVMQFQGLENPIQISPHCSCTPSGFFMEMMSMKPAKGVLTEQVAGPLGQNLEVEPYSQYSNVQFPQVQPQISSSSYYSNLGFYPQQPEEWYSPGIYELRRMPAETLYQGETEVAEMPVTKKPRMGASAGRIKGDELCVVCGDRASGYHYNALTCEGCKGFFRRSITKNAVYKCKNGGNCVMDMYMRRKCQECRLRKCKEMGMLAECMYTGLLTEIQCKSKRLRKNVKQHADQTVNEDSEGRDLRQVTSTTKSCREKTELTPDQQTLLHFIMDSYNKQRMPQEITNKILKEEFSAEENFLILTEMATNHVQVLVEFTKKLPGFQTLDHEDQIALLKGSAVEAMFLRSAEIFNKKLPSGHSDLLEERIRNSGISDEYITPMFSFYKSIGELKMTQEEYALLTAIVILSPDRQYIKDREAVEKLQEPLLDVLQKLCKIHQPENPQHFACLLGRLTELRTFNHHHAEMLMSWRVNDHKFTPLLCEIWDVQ

`CCC(=O)OCc1ccc(OC)cc1`: the call in assay [1], in [2], in assay [3], in assay [4], in [5] and in assay [6] was inactive. Besides, the outcome in assay [7], in assay [8] and in assay [9] was inactive. The AC50 in assay [10] was 39.9 µM (active).

`CCCCNC(N)=O`: the call in assay [11], in assay [1], in [3], in assay [4], in assay [5] and in [7] was inactive. In addition, the compound was called inactive in [12], in [8], in assay [13], in assay [14], in assay [15] and in [16]. In addition, the compound was called inactive in assay [17] and in [9].

Take `CC(=O)OC(C)(C)Cc1ccccc1`: the outcome in [18], in assay [2], in assay [3], in assay [5], in [6] and in assay [7] was inactive. Moreover, the outcome in assay [8], in [14], in assay [17] and in assay [10] was inactive.

Take `O=C(Oc1ccccc1)c1ccccc1`: the compound was classed as inactive in [11], in [2], in [7], in assay [12], in [8] and in assay [13]. Also, the compound was classed as inactive in assay [14], in assay [16], in [10], in assay [19] and in [20].

As to `COC(=O)CCSCCC(=O)OC`, the call in [2], in assay [4], in assay [5], in assay [7] and in assay [16] was inactive.

Consider `Cc1ccccc1S(=O)(=O)O`, for which the result in assay [2], in [14] and in assay [9] was inactive.

For `CO[Si](CCCNCCN)(OC)OC`, the compound was called inactive in assay [11], in assay [18], in [7], in assay [8], in assay [14] and in assay [16]. Moreover, the compound was classed as inactive in assay [17] and in assay [10].

Consider `CCC(C)=NO`, for which the compound was called inactive in assay [18], in [1], in [2], in assay [4], in assay [7] and in [12]. In addition, the result in assay [16], in assay [17], in assay [10], in [19] and in [20] was inactive.

Consider `CCC(C)C1N=C(C)C(C)S1` (configuration not stated), for which the compound was classed as inactive in assay [3], in assay [4], in assay [6], in assay [7], in [12] and in assay [8]. Besides, the outcome in assay [15], in [16] and in assay [9] was inactive.

As to `Oc1cccc2ccccc12`, the call in [18], in assay [5], in [8], in assay [16], in assay [17] and in assay [9] was inactive. In addition, the outcome in assay [19] and in [20] was inactive.

Consider `CC/C=C\CCCCCO`, for which the result in assay [1], in [3], in [4], in [12], in assay [8] and in assay [15] was inactive. Moreover, the compound was classed as inactive in [16], in assay [9] and in assay [10].

With `COC(OC)C(C)c1ccccc1` (configuration not stated), the call in [11], in [18], in [3], in assay [12], in assay [8] and in assay [15] was inactive. Further, the call in assay [16], in assay [17] and in assay [9] was inactive. The AC50 in assay [10] was 20.7 µM (active).

Turning to `CN(C)CCCN1c2ccccc2CCc2ccc(Cl)cc21`, the AC50 in assay [18] was 10.4 µM (active); in assay [9], 73.9 µM (active); in assay [19], 66.7 µM (active); in assay [20] it was 45.5 µM (active). Moreover, the call in assay [3], in assay [4], in [13], in assay [16] and in assay [9] was inactive.

For `O=C(O)/C=C\C(=O)O`, the compound was called inactive in [18], in assay [2], in assay [3], in assay [4], in assay [7] and in assay [8]. Moreover, the outcome in [14], in assay [16], in assay [19] and in assay [20] was inactive.

Values taken from PubChem BioAssay (EPA / NIEHS).
